Results filed as inconclusive are left out. Values without a mark were called inactive. The call rests on the fitted dose curve.
test: p53 small molecule agonists, cell-based qHTS assay with rat liver microsomes (AID 1963578); settings: HCT-116 p53RE-bla, beta-lactamase ratio, 16 h; series mostly up to 66 µM; activation: at the top concentration
Description: U.S. Tox21 Program National Center for Advancing Translational Sciences [NCATS] Division of Preclinical Innovation [DPI] U.S. Environmental Protection Agency [EPA] National Institutes of Environmental Health Sciences [NIEHS] National Toxicology Program [NTP] U.S. Food and Drug Administration [FDA] Tox21 Assay Overview: p53, a tumor suppressor protein, is activated following cellular insult, including DNA damage and other cellular stresses. The activation of p53 regulates cell fate by inducing DNA repair, cell cycle arrest, apoptosis, or cellular senescence. The activation of p53, therefore, is a good indicator of DNA damage and other cellular stresses. […] The activation of the reporter gene under culture conditions can be detected by fluorescence intensity. This cell line was used to screen the Tox21 10K compound library in the condition of presence of rat liver microsomes and to identify agonists that activate the p53 signaling pathway after in vitro metabolic activation (Ooka et al., Archive of Toxicology 96:1975-1987, 2022).
Tox21 Assay Protocol Summary: The p53RE-bla cells were dispensed at 4,000cells/3ul/well in 1536-well black-clear bottom plates. After the assay plates were incubated at 37 C, 5% CO2 incubator for 5 hours, 23 nL of compounds dissolved in DMSO, positive controls or DMSO only was transferred to the assay plate. Following compound addition, 3 uL of rat liver microsomes (Molecular Toxicology, Boone, NC) at final concentration of 0.5 mg/mL and 1uL of Beta-Nicotinamide adenine dinucleotide 2-phosphate (NADPH) at final concentration of 0.5 mg/mL were transferred to the assay plate. The plates were incubated at 37 C for 16 hours. 1 uL of LiveBLAzer detection mixture was added to each well and the plates were incubated at room temperature in the dark for 2 h.
On the % scale 0 is the no-effect control and ±100 the full control effect.

Compared with `O=[N+]([O-])c1cccc(I)c1`, `Cc1cccc([N+](=O)[O-])c1C(=O)O` is lower in “activation” value: 0.725% for the first, 0.427% for the second.

Going from `CCOC(=O)C1=NN(c2ccc(Cl)cc2Cl)C(C)(C(=O)OCC)C1` (stereo not given) to `O=C(O)c1ccc(Cl)c(Cl)c1`, the “activation” value falls from -4.46% to -4.66%.

First: Nc1cnn([C@@H]2O[C@H](CO)[C@@H](O)[C@H]2O)c(=O)n1
Second: O=C1c2ccccc2C(=O)N1CO
The “activation” value of the first is higher: 9.57% for the first, 4.55% for the second.

Going from `O=S(=O)(Cl)c1c(Cl)cccc1Cl` to `COC(=O)c1cc(C(=O)OC)cc(S(=O)(=O)O)c1`, the “activation” value falls from 0.184% to -0.255%.

Compared with `CCOc1ccccc1N`, `CCc1ccc(CC)cc1` is higher in “activation” value: 0.0186% for the first, 8.56% for the second.

Compared with `C=COC(=O)C(C)(CC)CCC(C)C` (stereo not given), `C=CC(C)(CCC=C(C)C)OC(=O)C(C)C` (stereo not given) is higher in “activation” value: 0.259% for the first, 3.32% for the second.

Compared with `C=C(C)C1CCC(C)CC1O` (stereo not given), `C=C(C)C1CC=C(C)C(O)C1` (stereo not given) is lower in “activation” value: 0.349% for the first, 0.139% for the second.

Going from `O=C(Nc1ccccc1)Nc1ccccc1` to `CCCCN(CCCC)C(=O)N(CCCC)CCCC`, the “activation” value falls from -2.77% to -4.54%.

In the case of `CC(C)=CCC/C(C)=C/C=N/O`, the “activation” value is reported as -2.55%.

Going from `NC1CCN(c2cccc(Cl)n2)CC1` to `O=C(CCC1CCN(Cc2ccccc2)CC1)c1ccc2c(c1)NCCCC2`, the “activation” value falls from 0.758% [at 30.3 µM] to 0.0167% [at 30.3 µM].

First: CCC1NC(=O)c2cc(S(N)(=O)=O)c(Cl)cc2N1 (stereo not given)
Second: Cc1ccccc1N1C(=O)c2cc(S(N)(=O)=O)c(Cl)cc2NC1C (stereo not given)
The “activation” value of the first is lower: 0.0088% [at 30.3 µM] for the first, 0.618% [at 30.3 µM] for the second.

Going from `O=C(OOC(=O)c1ccccc1)c1ccccc1` to `C[N+]1(C)CCCC(OC(=O)C(O)(c2ccccc2)c2ccccc2)C1` (stereo not given), the “activation” value rises from -1.16% [at 30.3 µM] to 0.379% [at 30.3 µM].

Compared with `CCCN(CCC)CCc1cccc2c1CC(=O)N2`, `CC1=NS(=O)(=O)c2cc(Cl)ccc2N1` is lower in “activation” value: -0.194% [at 30.3 µM] for the first, -0.39% [at 30.3 µM] for the second.

Going from `CCCC(=O)OCOC(=O)C1=C(C)NC(C)=C(C(=O)OC)C1c1cccc(Cl)c1Cl` (stereo not given) to `CC(C)OC(=O)c1cc2c(OCC(O)CNC(C)(C)C)cccc2[nH]1` (stereo not given), the “activation” value rises from -1.71% [at 30.3 µM] to -1.49% [at 30.3 µM].

Going from `O=S1(=O)c2cccc3cccc(c23)N1CCCN1CCN(c2ccc(F)cc2)CC1` to `O=C(O)Cc1cn(-c2ccccc2)nc1-c1ccc(Cl)cc1`, the “activation” value rises from -0.934% [at 30.3 µM] to 1.1% [at 30.3 µM].

Going from `Cc1c(C(=O)NCCO)[n+](=O)c2ccccc2n1[O-]` to `CCCOC(=O)c1ccc(N)cc1`, the “activation” value falls from 0.176% [at 30.3 µM] to -0.141% [at 30.3 µM].

Going from `COC(=O)[C@H]1[C@H]2C[C@@H]3c4[nH]c5cc(OC)ccc5c4CCN3C[C@H]2C[C@@H](OC(=O)COc2ccc(OC)cc2)[C@@H]1OC` to `CN1Cc2cc(C(=O)N3CCC(C4CCNCC4)CC3)ccc2N[C@@H](CC(=O)O)C1=O`, the “activation” value falls from 0.359% [at 30.3 µM] to -2.83% [at 30.3 µM].

Compared with `O[C@@H]1CO[C@H]2[C@@H]1OC[C@@H]2O`, `CC(C)=CCC[C@@](C)(O)[C@H]1CC=C(C)CC1` is higher in “activation” value: -1.82% [at 30.3 µM] for the first, -0.443% [at 30.3 µM] for the second.

Compared with `CCS(=O)(=O)CCn1c([N+](=O)[O-])cnc1C`, `CO[C@@]1(NC(=O)CSCC#N)C(=O)N2C(C(=O)O)=C(CSc3nnnn3C)CS[C@@H]21` is higher in “activation” value: -1.34% [at 30.3 µM] for the first, 0.219% [at 30.3 µM] for the second.

With `N#CSCC(=O)O` the “activation” value was 0.414% [at 30.3 µM].

With `O=C(O)C[C@H](O)C[C@H](O)/C=C/c1c(C2CC2)nc2ccccc2c1-c1ccc(F)cc1` the activation was -4.07% [at 13.6 µM].

`O=C1c2ccccc2C(=O)c2cc(Cl)ccc21` gave an activation of 1.77% [at 5.99 µM].

Source: PubChem BioAssay (Tox21)
